NPSR antag – qHTS Assay for Antagonists of the Neuropeptide S Receptor: cAMP Signal Transduction. Q6W5P4. CHO-NPSR cells, cAMP TR-FRET, antagonist mode. Potency, µM (titrated, usually from 38.3 µM), without a hit: top-dose activity change, negative = inhibition, actives largely listed as inhibitors. 1% of 220,000 active; note: potency is the fitted concentration of half-maximal effect; % is set by controls: 0 for no effect and ±100 for the full control effect; nearly all actives have a fitted effect of over 50% in size
HPGD block – qHTS Assay for Inhibitors of HPGD (15-Hydroxyprostaglandin Dehydrogenase); purified HPGD, NADH fluorescence kinetic, PGE2 substrate; Potency, µM, for the others: at the highest dose activity change, negative = inhibition, most hits filed as inhibitors; 4.3% of 150,000 active; active = well fitted inhibition curve with a large enough effect, not every such curve was filed as active; inconclusive = small, poorly fitted or top-dose-only effect, or another doubt; inactive = no such curve, though single readings can be large or run the other way; note: potency is the fitted concentration of half-maximal effect; % is set by controls: 0 for no effect and ±100 for the full control effect
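20 nM HPGD preincubated 15 min at room temperature with compound in 50 mM Tris-HCl pH 8, 0.01% Tween 20. Started with 1 mM NAD+ and 30 uM prostaglandin E2; NADH fluorescence (360/450 nm) read 5 times over 30-s intervals, last minus first.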
ALDH1A1 block – qHTS Assay for Inhibitors of Aldehyde Dehydrogenase 1 (ALDH1A1); Aldehyde dehydrogenase 1A1 (Homo sapiens), P00352; Purified ALDH1A1, NADH fluorescence, propionaldehyde substrate; Potency, µM (titrated, usually from 75.3 µM), inactives show at the top dose activity, negative = inhibition, most hits filed as inhibitors; 7.3% of 220,000 active; AID 1030, 2008; active = well fitted inhibition curve with a large enough effect, not every such curve was filed as active; inconclusive = small, poorly fitted or top-dose-only effect, or another doubt; inactive = no such curve, though single readings can be large or run the other way;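 note: potency is the fitted concentration of half-maximal effect; plate controls were no enzyme wells and a reference inhibitor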
IMPase cell inh – qHTS Assay for Identifying the Cell-Membrane Permeable IMPase Inhibitors; Inositol monophosphatase 1 (Rattus norvegicus), P97697; inhibition (IP1 accumulation), % at 46.1 µM; 120,000 tested, under 10 active; CHO-M1 cells, IP1 accumulation, HTRF TR-FRET ratio; active = well fitted curve in the direction sought with a large enough effect in the signal ratio, not every such curve was filed as active; inconclusive = small, poorly fitted or top-dose-only effect, or a change in a side signal; inactive = no such curve, though single readings can be large or run the other way; the % refers to the signal ratio;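 note: cells stimulated with carbachol in lithium chloride buffer; plate controls were DMSO basal wells for no effect and reference inhibitor wells for full effect; higher means more IMPase inhibition seen as more IP1 and lower FRET ratio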
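Cellular IMPase inhibition is scored as a rise in cytosolic IP1, detected by competitive TR-FRET between d2-labelled IP1 and a europium anti-IP1 antibody. M1-expressing CHO cells were stimulated with carbachol for 30 min at 37C, with lithium (50 mM LiCl) present in the buffer.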
12-hLO inh – qHTS Assay for Inhibitors of 12-hLO (12-human lipoxygenase). Polyunsaturated fatty acid lipoxygenase ALOX12 (Homo sapiens), P18054. 0.12% of 150,000 active. AID 1452, 2008. Potency, µM (doses to about 57.1 µM), without a hit: at the top dose activity change, negative = inhibition, hits mostly inhibitors. purified 12-hLO, xylenol orange hydroperoxide absorbance; note: potency is the fitted concentration of half-maximal effect; % is set by controls: 0 for no effect and ±100 for the full control effect; nearly all actives have a fitted effect of over 55% in size
Target sequence (P18054 whole entry, looked up): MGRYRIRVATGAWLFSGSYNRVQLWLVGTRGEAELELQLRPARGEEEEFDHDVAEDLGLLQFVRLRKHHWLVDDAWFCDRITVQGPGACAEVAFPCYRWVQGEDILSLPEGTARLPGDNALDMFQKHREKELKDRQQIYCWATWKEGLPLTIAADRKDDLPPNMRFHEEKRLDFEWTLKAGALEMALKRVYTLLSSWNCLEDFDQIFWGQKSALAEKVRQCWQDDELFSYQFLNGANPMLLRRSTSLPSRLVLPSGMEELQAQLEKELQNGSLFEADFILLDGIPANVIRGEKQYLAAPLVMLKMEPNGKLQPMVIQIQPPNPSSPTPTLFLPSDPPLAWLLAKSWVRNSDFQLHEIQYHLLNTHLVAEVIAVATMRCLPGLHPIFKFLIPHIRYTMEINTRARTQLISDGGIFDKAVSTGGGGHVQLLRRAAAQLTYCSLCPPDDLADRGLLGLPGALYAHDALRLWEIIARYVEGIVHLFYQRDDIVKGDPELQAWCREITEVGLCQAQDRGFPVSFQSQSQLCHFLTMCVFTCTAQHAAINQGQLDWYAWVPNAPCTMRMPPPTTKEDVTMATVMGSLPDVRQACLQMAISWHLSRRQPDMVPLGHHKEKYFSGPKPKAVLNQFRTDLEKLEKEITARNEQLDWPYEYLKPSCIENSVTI
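Hydroperoxide formation by human 12-lipoxygenase from 40 uM arachidonic acid was followed colorimetrically via ferric-xylenol orange complex, using the 573/405 nm absorbance ratio. Enzyme concentration was 150 nM, with 30 min reaction at room temperature.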
IMPase Li inh – qHTS Assay for Identifying the Cell-Membrane Permeable IMPase Inhibitors: Potentiation with Lithium | AID 1457, 2008 | 0.35% of 210,000 active | Potency, µM (top dose mostly 59.4 µM), inactives show top-dose activity, negative = IMPase inhibition, hits mostly inhibitors | CHO-M1 cells, IP1 TR-FRET (IP-One), carbachol + lithium;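 note: IP1 builds up when IMPase is blocked and the TR-FRET signal falls; potency is the fitted concentration of half-maximal effect; plate controls were basal vehicle for no effect and high inhibitor control for full effect; nearly all actives have a fitted effect of over 50% in size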
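Concentration–response in CHO-M1 cells, lithium-potentiated; 30 min at 37C. IP1 detected by competitive TR-FRET after 10 min lysis at RT. Hill-fitted AC50.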
HPGD inh conf – Confirmation qHTS Assay for Inhibitors of HPGD (15-Hydroxyprostaglandin Dehydrogenase); shares compounds with HPGD block; recombinant HPGD, NADH fluorescence, PGE2 substrate; Potency, µM (top dose mostly 57.1 µM), without a hit: at the highest dose activity change, negative = inhibition, actives largely listed as inhibitors; 90% of 90 active; calls by dose curve
Numbers without * were called inactive; ? = inconclusive; . = no result given; [ ] = another dose, or the depositor's remark. Compounds with a hit are over-represented: about 8.9% of the library has one in this group of screens. Unless noted, calls come from the whole dose curve; as a rule, active = well fitted curve in the direction sought with a large enough effect; inconclusive = small, poorly fitted or top-dose-only effect, or another doubt; inactive = no such curve, though single readings can be large; an effect the other way counts as inactive or inconclusive.

SMILES	NPSR antag	HPGD block	ALDH1A1 block	IMPase cell inh	12-hLO inh	IMPase Li inh	others
CN1CCN(C(=O)c2cnn3c(C(F)(F)F)cc(-c4ccc5c(c4)OCO5)nc23)CC1	-2%[46.1 µM]	25µM*	?	8	-1%	19%[38.3 µM]
COc1ccc(Cc2nc3ccccc3n2CC(=O)N/N=C/c2ccc(C)cc2O)cc1OC	-13%	-25%	4%	.	-1%	9%
Cc1ccc(S(=O)(=O)N(C)c2ccc(C(=O)N3CCC(C(N)=O)CC3)cc2)cc1	-5%[46.1 µM]	28µM*	1%	12	-5%	-15%[38.3 µM]	HPGD inh conf=?
Cc1sc2nc(SCC(=O)NCc3ccco3)n(-c3ccccc3)c(=O)c2c1C	?	-30%	-6%	-5	1%	-4%[38.3 µM]
COc1cc(/C=C(\C#N)c2nc3ccccc3[nH]2)cc(Br)c1OCc1ccc(F)cc1	5µM*	-21%	?	?	-14%	15%[38.3 µM]
CC1CCN(C(=O)CCc2ccc(Oc3cc([N+](=O)[O-])cc([N+](=O)[O-])c3)cc2)CC1	-16%	1µM*	?	.	-4%	20%	HPGD inh conf=0.89µM*
O=C(c1sc2cc([N+](=O)[O-])ccc2c1Cl)N1CCCCC1	-17%	1.1µM*	?	.	-4%	9%	HPGD inh conf=0.56µM*
O=c1c([N+](=O)[O-])c(N2CCOCC2)c2ccccc2n1-c1ccccc1	5%	.	9%	.	.	8%
O=C(NCc1ccccc1)c1ccccc1Br	11%	.	6%	.	.	6%
COc1ccc2[nH]cc(CCNc3cc(-c4ccccc4C)ncn3)c2c1	.	.	-6%	.	.	23%
COc1cc(OC)cc(C(=O)N2CCN(Cc3ccccc3C(F)(F)F)CC2)c1	-16%[46.1 µM]	.	14µM*	12	-20%	.
O=C(CCc1ccc(Oc2cc([N+](=O)[O-])cc([N+](=O)[O-])c2)cc1)NC1CCCC1	-10%	16µM*	-6%	.	-4%	1%	HPGD inh conf=5µM*
CCn1cnc2sc(C)c(C)c2c1=O	1%[46.1 µM]	-1%	1%	0	-2%	27%[38.3 µM]
COc1cccc(/C=C/C(=O)OCC(=O)Nc2ccc(S(=O)(=O)N3CCCC3)cc2)c1	3%	?	7.1µM*	.	1%	-1%
COc1ccc(-n2c(O)c(C=NCc3ccccn3)c3ccccc3c2=O)c(OC)c1	-9%	.	.	.	.	.
Cc1ccc(C)c(Cn2nnc3c(=O)[nH]c(C(=O)NCc4ccco4)nc32)c1	1%[7.67 µM]	0.56µM*	-14%	6	-17%	0%[38.3 µM]	HPGD inh conf=0.32µM*
O=C1C2C3CCC(C3)C2C(=O)N1Cc1ccco1 (centres undefined)	9%	-1%	12µM*	.	-1%	6%
CN(C)C(=O)c1ccc(-c2nc(Nc3ccncc3)c3ccccc3n2)cc1	.	0.16µM*	1%	.	2%	21%	HPGD inh conf=0.11µM*
CC1CCCN(C(=O)c2sc3cc([N+](=O)[O-])ccc3c2Cl)C1 (centres undefined)	-25%[46.1 µM]	0.45µM*	5.6µM*	3	3%	12%[38.3 µM]	HPGD inh conf=0.5µM*
CCN(CC)c1ccc(NC(=O)C(C)C)cc1	-16%[46.1 µM]	-2%	7%	14	3%	11%[38.3 µM]
NC1=NC[C@H](CC2CCCCC2)N1CCc1cc(C(F)(F)F)cc(C(F)(F)F)c1	10µM*	.	.	.	.	.
Fc1ccccc1CSc1nc2ncc(Br)cc2[nH]1	-11%[46.1 µM]	0.79µM*	-15%	1	0%	17%[38.3 µM]	HPGD inh conf=0.63µM*
CCOc1ccc(OCC)c(NC(=O)CN2CCN(c3cccc(C)c3)CC2)c1	-23%[46.1 µM]	0%	?	?	-6%	-3%
O=C(CSc1n[nH]c(-c2ccccc2)n1)Nc1ncc(Br)cc1Br	-25%[46.1 µM]	0.79µM*	7%	0	-10%	8%[38.3 µM]	HPGD inh conf=1.4µM*
CCOC(=O)c1nn(-c2ccc(Cl)cc2)c2nnc(Cc3ccc(C)cc3)c(=O)n12	-33%	-3%	?	.	2%	2%
SMILES	NPSR antag	HPGD block	ALDH1A1 block	IMPase cell inh	12-hLO inh	IMPase Li inh	others
O=C(CSCc1ccccc1Cl)NN=C1CCCCCC1	0%[46.1 µM]	-17%	22µM*	1[1.84 µM]	-1%	-5%[38.3 µM]
COc1cccc(C2C=C(c3ccc(OC)cc3OC)Nc3nnnn32)c1 (centres undefined)	-19%[46.1 µM]	-20%	?	0	-9%	-10%[38.3 µM]
CCOc1ccc(OCC)c(NC(=O)CN2CCN(c3cc(C)ccc3C)CC2)c1	?	-21%	3.5µM*	6	-18%	7%[38.3 µM]
O=C(NCc1nnc(SCC(=O)N2CCCC2)o1)c1ccco1	11%	.	4%	.	.	4%
COc1ccc(-c2cc(C(F)(F)F)n3nc(C(=O)N4CCCCC4)cc3n2)cc1OC	3%[46.1 µM]	0.5µM*	-11%	?	-4%	-5%[38.3 µM]	HPGD inh conf=0.28µM*
CC(C(=O)c1ccc(-c2ccccc2)cc1)[n+]1cccc(NC(=O)c2ccccc2)c1 (centres undefined)	-15%	.	.	.	.	.
Cc1c(C(=O)NCCc2ccccc2)oc2ccc(S(=O)(=O)N3CCOCC3)cc12	-25%[46.1 µM]	-10%	-15%	4	4%	7%
COc1cc(Cl)cc(NC(=O)CCN2CCN(C)CC2)c1	1%[46.1 µM]	-5%	4%	-10	-1%	4%[38.3 µM]
O=C(CSc1nc2ncc(Br)cc2[nH]1)c1cccc([N+](=O)[O-])c1	-6%	7.9µM*	?	-5	-3%	11%	HPGD inh conf=2.2µM*
CCN(CC)S(=O)(=O)c1ccc(N)cc1	-10%	.	3%	.	.	0%
O=C(CSc1nnc(Cc2cccs2)n1-c1ccccc1)Nc1ccc2c(c1)OCCO2	-29%[46.1 µM]	-10%	7.9µM*	2	-1%	24%[38.3 µM]
O=C(c1ccc(COc2ccccc2Br)cc1)N1CCCCC1	-30%[46.1 µM]	0.045µM*	?	-2	-7%	23%[38.3 µM]	HPGD inh conf=0.089µM*
CCCc1[nH]nc2c1C(c1ccc(O)cc1OCC)C(C#N)=C(N)O2 (centres undefined)	5%[46.1 µM]	-5%	18µM*	4	-7%	4%[38.3 µM]
O=C(NCCc1c[nH]c2ccccc12)C1CCC(Cn2c(=S)[nH]c3ccccc3c2=O)CC1 (centres undefined)	-25%[46.1 µM]	-13%	8%	-1	-29%	11%[38.3 µM]
CN(C)S(=O)(=O)c1cc(NC(=O)CN2CCN(c3ccccc3)CC2)ccc1Cl	0%	3%	-3%	3	-3%	0%
CCSC1=N/C(=C\c2cccc(F)c2)C(=O)S1	-7%	-6%	7%	.	-1%	5%
COc1cccc(-n2nnc3c(=O)n(Cc4cccc(C)c4)cnc32)c1	-36%[46.1 µM]	?	?	3	-9%	38%[38.3 µM]
O=c1[nH]c2cc(Cl)c([N+](=O)[O-])nc2[nH]1	20%[46.1 µM]	.	4%	0	2%	.
CC1(C2CC2)NC(=O)N(CC(=O)Nc2ccccc2-c2ccccc2)C1=O (centres undefined)	27%	.	18µM*	.	.	-5%
